Reference: PMC12136788
Substitutions are numbered along the chain they refer to. The full ranking holds about 5,800 sequences; the median of “enrichment r” is about 0.68, and the highest 2% start at about 11. Shown is part of a subset that was picked to be rich in the highest values.

T1: UNK ZnF1-6 (called full-length) (human, UniProt Q9C0B0 30-357)
T1 sequence: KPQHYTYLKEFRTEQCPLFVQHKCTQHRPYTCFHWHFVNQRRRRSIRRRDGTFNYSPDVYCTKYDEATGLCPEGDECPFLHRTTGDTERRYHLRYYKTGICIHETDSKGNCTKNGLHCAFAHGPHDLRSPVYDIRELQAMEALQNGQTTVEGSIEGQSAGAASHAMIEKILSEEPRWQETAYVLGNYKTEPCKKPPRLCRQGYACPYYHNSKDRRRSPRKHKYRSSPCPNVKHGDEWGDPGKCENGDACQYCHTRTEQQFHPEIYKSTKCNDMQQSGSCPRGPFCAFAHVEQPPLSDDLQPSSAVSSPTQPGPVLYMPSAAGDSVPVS

B1: chr17:15565482:15566353:-|three_prime_utr|ENSG00000241322|control|control|control (ssRNA)
RNA: GGGAGUUCUACAGUCCGACGAUCCACCCAAAGAAAAAGUCUUGGAAAAUCCCUAUGUCACCUGACCAAUUCCUCCUGACUGUUAGCGCCCUGCAGCACGCCCGUAAUUCCGGGGAAUUUGCCUAUCCCUGUAGGCCCCAAACACAACAGAGGAUUGAGCAUCA
B2: chr16:58599380:58599482:-|5pUTR|ENSG00000125107|unk|FALSE|unique (ssRNA)
RNA: GGGAGUUCUACAGUCCGACGAUCCAGAACAGAGUAAGACCCCUGGUAAAGAAGAACUGAAGAUAUUAUACAGAUACCAGAUAUAGCCUAAUUACAAAGAAAGCAUUAACCUGCCUCUGAGGUGACUAAAGGGGAAUAAUGGUGCAACAGAGGAUUGAGCAUCA
B3: chr12:108645191:108645284:-|3pUTR|ENSG00000110880|msi1_unk|total|mutant (ssRNA)
RNA: GGGAGUUCUACAGUCCGACGAUCUCUUUUUUUUUUUUUUUUUUUAAGCCAUGACAUCCCAGAAGAGGACAGUGAAUUACUCCCCGGUCGGCUCUUACCGAGUGGCCACCGUGUUCUGUCAAAACACUUGCUUCCAUUUUCAGACAACAGAGGAUUGAGCAUCA
B4: chr8:23842113:23842214:-|3pUTR|ENSG00000159167|msi1|total|mutant (ssRNA)
RNA: GGGAGUUCUACAGUCCGACGAUCACUUCCGACAUUUUUGUGCCAUUAUAUUUGCAUUAUGUAUUUAUAAUUUAAAUGAUAUUCCGGUUUUUGGCUGAGUACUGGAAUAAACAGUGAGCAUAUCUGGUAUAUGUCAUUAUUUAUCAACAGAGGAUUGAGCAUCA
B5: chr1:202941098:202941199:-|3pUTR|ENSG00000159346|msi1_unk|total|mutant (ssRNA)
RNA: GGGAGUUCUACAGUCCGACGAUCCCUCCCUUACCCCCAUCCUUAACUUUGUAUCCUGGCUUAUAACAGGCCAUCCAUUUUUGCCGCACACUUUUCAAAAACAAUUAUAUACCCUGGUCCCAUCUUUCCCGGGCCUGGAUCUGCCAACAGAGGAUUGAGCAUCA
B6: chr9:74692981:74693082:+|3pUTR|ENSG00000198963|unk|total|mutant (ssRNA)
RNA: GGGAGUUCUACAGUCCGACGAUCUUUUAUAUUACUUCCGAAUGUAACCGGUUUUUGUCCUUAUUUUAUGUCCUGUAAAUUAUCCGUUCAAUACUGUCCGCAUUCCCGGAUAAUGCACACAUGAUUUCUGAAUGUUUUCUGUAACAACAGAGGAUUGAGCAUCA
B7: chr6:149889094:149889339:-|three_prime_utr|ENSG00000164520|control|control|control (ssRNA)
RNA: GGGAGUUCUACAGUCCGACGAUCGGCAGCUCCCUUUAAAGGUCAAAAGCCUUCCCUGUGUGGGUGUCAGUGUGUGUGUGCGAUAGAAAAUUUGAUUGACUUCUCCGUGGGCUUCCUGUCUGGAGAGUCAGUGAUGGCUAUAAGCAACAGAGGAUUGAGCAUCA
B8: ENSG00000198589:be:win_1801|CDS|ENSG00000198589|bound_else_gene|NA|bound_elsewhere_windowed (ssRNA)
RNA: GGGAGUUCUACAGUCCGACGAUCACAGUCAACAUAUAUAACACCAUUCGGAGAGUUGGAACAGUGCUUCUCAUCAUGCACACGCUGAAGUACUACUACUGGGCAGUGAAUCCUCAGGAUCGAAGUGGUAUCACCCCAAAAGGACAACAGAGGAUUGAGCAUCA
B9: chr21:18281039:18281221:-|CDS|ENSG00000154646|control|control|control (ssRNA)
RNA: GGGAGUUCUACAGUCCGACGAUCACCUCUCCUCAAACAGUCCCUCGAUUAAUAGAUGAAAUUGUCAUAAACCCUCAUUACAAUAGGCGAAGAAAGGACAACGACAUUGCCAUGAUGCAUCUGGAAUUUAAAGUGAAUUACACACAACAGAGGAUUGAGCAUCA
B10: chr2:206311781:206311882:+|3pUTR|ENSG00000204186|unk|FALSE|unique (ssRNA)
RNA: GGGAGUUCUACAGUCCGACGAUCUAGUGUUUAGAGUCCUUUCAUUUUAAGAUUCAGAAACAGCCUUUGUCCAACAUUUUCUGUAGAAGAACUUCAUCUUAAUUUAUGUCACAAAAUAAUUUAGCACCGUAUAUAGAAUUUUGUCAACAGAGGAUUGAGCAUCA
B11: chr5:52955293:52955406:+|3pUTR|ENSG00000213949|unk|FALSE|unique (ssRNA)
RNA: GGGAGUUCUACAGUCCGACGAUCUACCAACCAGUGUGAGCUGACUUCAGCACACCACUGAGACAGAUUACACGAUAGACAGAUAGAUAGAUAGAUAGAUAGAUAGAUAGAUAGAUAGAUAGAUAGAUAUUGAUAGAGAACAUGCAACAGAGGAUUGAGCAUCA
B12: chr20:53567570:53567671:-|3pUTR|ENSG00000171940|unk|FALSE|unique (ssRNA)
RNA: GGGAGUUCUACAGUCCGACGAUCUCACAAGCUGAGCCAUAUGUACAUAAUCUAGAUUUUGUUUUCAUAGUUUUGCACUUUUAUAGCCUAUUUUUGAAGAUUAACACAUUUGCAAGAUGAUUGACUCAAUCUUUGCCUAAUCCACAACAGAGGAUUGAGCAUCA
B13: chr14:103503186:103503248:+|CDS_3pUTR|ENSG00000075413|msi1_unk|FALSE|overlapping (ssRNA)
RNA: GGGAGUUCUACAGUCCGACGAUCUGCUUCCAAAAUUGCCAAUGAGCUAAAGCUGUAACCCAGUGAUUAUGAUGUAAAUUAAGUAGCAAUUAAAGUGUUUUCCUGAACACUGAUGGAAAUGUAUAGAAUAAUAUUUAGGCAAUACAACAGAGGAUUGAGCAUCA
B14: chr12:76029359:76029534:-|3pUTR|ENSG00000139289|msi1|FALSE|unique (ssRNA)
RNA: GGGAGUUCUACAGUCCGACGAUCAGAAGUUUAAAAAGCUAAAAGUUAAAAAUGGUGUAAUUAUGAAAAUCUAACACUCAAGAUAGUUUCUAAAAGGAAAUCAGUAGUUAAGGAUACCUGAUUUCAAAAUAUUUAAAGCAUAACCAACAGAGGAUUGAGCAUCA
B15: ENSG00000136451:be:win_1001|CDS|ENSG00000136451|bound_else_gene|NA|bound_elsewhere_windowed (ssRNA)
RNA: GGGAGUUCUACAGUCCGACGAUCACCAAAAGCAGCAGCAGCAGCAGCAGCAGCAGCAGCAGCAGCAGCAACAACAACAACAACAACAUGUGACAAGCUGGCCAGGGAAGCAAGUAGAAACACUGAGACUGUGGGAAGAAGCUGCAACAGAGGAUUGAGCAUCA
B16: chr5:52955293:52955406:+|3pUTR|ENSG00000213949|unk|total|mutant (ssRNA)
RNA: GGGAGUUCUACAGUCCGACGAUCUACCAACCAGUGUGAGCUGACUUCAGCACACCACUGAGACAGAUUACACGACCGACAGACCGACCGACCGACCGACCGACCGACCGACCGACCGACCGACCGAUAUUGACCGAGAACAUGCAACAGAGGAUUGAGCAUCA
B17: chr12:98549714:98549829:+|3pUTR|ENSG00000120802|unk|FALSE|unique (ssRNA)
RNA: GGGAGUUCUACAGUCCGACGAUCGAAGAUGUAUAUUUAGACCAGCACACAAUUUUGAUUUCAAUUAGCCUUAUUCUAAUAUUUAGCUUUUAGAUCUUUCAUACACAUUUUCACGUACUUUGCAAUUGAGACCAGAAAGACUUGCAACAGAGGAUUGAGCAUCA
B18: chr11:74334375:74334476:-|3pUTR|ENSG00000165434|msi1|FALSE|unique (ssRNA)
RNA: GGGAGUUCUACAGUCCGACGAUCUUUUUGUUUUAUUUUUAAAAUGUGUAAAACAUCUUUUGUUUUAUAUGCUUUUAAGAAUGUAGAUUGUAAUUUAGGAAAUGGCAUAUAUUCUGCAAAGUGGUAUAAUGUUGUAUAUAUGAACAACAGAGGAUUGAGCAUCA
B19: chr2:206311781:206311882:+|3pUTR|ENSG00000204186|unk|total|mutant (ssRNA)
RNA: B10 RNA with U24C, A25C, U31C, A32C, U83C, A84C, U121C, A122C, U133C, A134C
B20: chr16:57253408:57253449:+|3pUTR|ENSG00000102931|msi1_unk|FALSE|overlapping (ssRNA)
RNA: GGGAGUUCUACAGUCCGACGAUCUGUGUGGUAGAUUACUUAUCAGAAAACAUAUAUGUCAUCUCUAGAACGAAGAAAAAGCAUAGUAGUUCAAUUCCCAGUGUGUCCCUUUGAUUUUUUUUUUUUAAUAGUAAAAAUAAGAAUCAACAGAGGAUUGAGCAUCA
B21: ENSG00000198589:be:win_6551|CDS|ENSG00000198589|bound_else_gene|NA|bound_elsewhere_windowed (ssRNA)
RNA: GGGAGUUCUACAGUCCGACGAUCGACGUAUUUCAUUAGCUAGUCCACGUCAGCUUUUUAAGGCUUCUAAUAUGACCCAGCGAUGGCAACACAGAGAGAUAUCUAAUUUUGAGUACUUGAUGUUUCUCAACACGAUAGCAGGACCAACAGAGGAUUGAGCAUCA

What follows are binders tested against T1, UNK ZnF1-6 (called full-length) (assay: nsRBNS (natural sequence RNA bind-n-seq); RBNS binding buffer (assumed for nsRBNS): 25 mM Tris pH 7.5, 150 mM KCl, 3 mM MgCl2, 0.01% Triton X-100, 500 ug/ml BSA, 20 U/ml SUPERase-In, 4 C; UNK is unkempt and MSI1 is Musashi-1; names of the RNAs are library labels; protein concentration not given here; high values mean tight binding).

Binder	binding signal [enrichment R]
B1	0.988
B2	0.956
B3	4.25
B4	0.575
B5	2.09
B6	0.468
B7	0.908
B8	0.542
B9	0.684
B10	11.6
B11	24.7
B12	3.86
B13	11.1
B14	1.92
B15	0.905
B16	0.427
B17	32.9
B18	3.22
B19	0.453
B20	1.9
B21	0.548
